# Source: article PMC4336329 (PLoS ONE, 2015)
# Among all 310,000 compounds or so, about 14,000 (4.5%) showed an effect of 50% or more. The effect is printed as a negative number. Many of the other results were omitted from the sample, so strong results are more common in it than they were.
# Biological target: human ether-à-go-go-related gene (hERG) potassium channel (human, UniProt Q12809)
# Assay: primary screen, population patch clamp on CHO cells stably expressing hERG; higher = less effect of the substance
# 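Further: peak tail current of the secondary pulse compared with the same well before compound.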
# human ether-à-go-go-related gene (hERG) potassium channel, sequence (Q12809 whole entry, looked up): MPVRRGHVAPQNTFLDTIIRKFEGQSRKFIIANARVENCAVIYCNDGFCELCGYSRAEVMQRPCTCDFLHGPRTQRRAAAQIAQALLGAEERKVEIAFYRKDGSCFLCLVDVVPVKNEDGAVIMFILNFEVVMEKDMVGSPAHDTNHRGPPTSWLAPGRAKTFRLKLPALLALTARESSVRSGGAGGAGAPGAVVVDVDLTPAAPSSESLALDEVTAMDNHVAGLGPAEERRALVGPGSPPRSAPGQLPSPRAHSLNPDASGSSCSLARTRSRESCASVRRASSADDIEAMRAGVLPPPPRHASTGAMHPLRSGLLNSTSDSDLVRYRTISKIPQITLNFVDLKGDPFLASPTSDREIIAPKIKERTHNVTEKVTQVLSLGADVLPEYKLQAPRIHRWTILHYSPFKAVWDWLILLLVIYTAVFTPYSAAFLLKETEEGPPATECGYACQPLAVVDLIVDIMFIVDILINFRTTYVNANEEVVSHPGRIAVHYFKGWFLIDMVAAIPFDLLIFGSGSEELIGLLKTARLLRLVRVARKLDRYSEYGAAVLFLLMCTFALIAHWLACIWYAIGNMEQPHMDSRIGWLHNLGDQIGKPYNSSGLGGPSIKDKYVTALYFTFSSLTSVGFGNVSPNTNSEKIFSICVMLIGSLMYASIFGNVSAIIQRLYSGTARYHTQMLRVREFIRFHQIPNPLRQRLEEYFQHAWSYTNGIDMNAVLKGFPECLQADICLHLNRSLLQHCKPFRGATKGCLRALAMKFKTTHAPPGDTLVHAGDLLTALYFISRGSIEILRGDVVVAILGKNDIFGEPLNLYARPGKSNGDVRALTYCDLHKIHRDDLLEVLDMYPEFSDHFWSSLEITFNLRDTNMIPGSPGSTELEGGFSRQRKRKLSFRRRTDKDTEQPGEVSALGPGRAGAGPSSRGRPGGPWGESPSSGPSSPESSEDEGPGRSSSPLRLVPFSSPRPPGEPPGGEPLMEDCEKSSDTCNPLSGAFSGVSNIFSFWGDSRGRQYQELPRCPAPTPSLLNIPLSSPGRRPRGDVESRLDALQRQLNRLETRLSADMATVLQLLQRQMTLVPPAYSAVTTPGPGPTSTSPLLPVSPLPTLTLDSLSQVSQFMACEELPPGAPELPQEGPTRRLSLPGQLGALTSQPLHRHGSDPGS
row,Compound,"hERG current change (%, negative = inhibition) at 10uM"
1,Cc1cc(C(=O)COC(=O)c2ccc([N+](=O)[O-])o2)c(C)n1CC1CCCO1 (centres unmarked),-42.5%
2,O=C(c1ccccn1)N1N=C2/C(=C/c3ccccc3)CCCC2C1c1ccccc1 (centres unmarked),-37.1%
3,CC(C)=CC(=O)N1CC[C@@H](N2CCN(c3ccccc3F)CC2)[C@H](O)C1,1.23%
4,COc1ccc2[nH]c(=O)c(CN(Cc3ccccc3)Cc3nnnn3CC3CCCO3)cc2c1 (centres unmarked),-4.75%
5,CCc1nc(Nc2ccccc2)c2oc3ccccc3c2n1.Cl,-5.28%
6,CCOP(=S)(OCC)C(O)CCCCCn1c(=O)c(F)cn(C2CCCO2)c1=O (centres unmarked),-2.13%
7,Cc1nc(C(=O)O)nn1-c1ccc([N+](=O)[O-])cc1,2.84%
8,CN1CCc2nc(SCC(=O)Nc3cccc(F)c3)c(C#N)c(-c3cccs3)c2C1,-62.3%
9,C=CC1CN(C(=O)OCC(Cl)(Cl)Cl)C2CC3c4ccc(OC)cc4NC3C3CC1C2CO3 (centres unmarked),-7.61%
10,CC1CCCCN1C(=O)NC1CC(=O)N(c2ccc3c(c2)OCCO3)C1 (centres unmarked),5.7%
11,CSCCC(NC(=O)COc1ccccc1)C(=O)N1CCOCC1 (centres unmarked),-9.88%
12,CC1(C)CC(=O)C2=C(C1)OC1=C(C(=O)CC(C)(C)C1)C2c1ccccc1,16.9%
13,CC(C)(C)OC(=O)CNC(=O)c1[nH]cnc1C(=O)NC1CCN(C(=O)OC(C)(C)C)CC1,-2.67%
14,Cc1cc(C)n2c3c(c(C#N)c2n1)CC(C)(C)OC3,2.81%
15,COc1ccc(COCC(O)CN2CCC(CN3C(=O)c4cccc5cccc(c45)C3=O)CC2)cc1OC.Cl (centres unmarked),-71.5%
16,CCOC(=O)C1=C(COC(=O)c2cccs2)NC(=O)NC1C (centres unmarked),6.08%
17,COc1ccc(OC)c(NC(=O)CSc2nnc(Cc3cccn3C)n2-c2ccc(F)cc2)c1,-10.4%
18,COc1ccccc1NC(=O)c1c(C)oc2c1CCCC2,4.78%
19,CC(C)N1CCc2c(sc(NC(=O)CCS(=O)(=O)c3ccccc3)c2C(N)=O)C1.Cl,-26%
20,c1ccc2c(c1)nc(N1CCOCC1)c1ccccc12,11.2%

row,Compound,"hERG current change (%, negative = inhibition) at 10uM"
1,Cc1ccc(N2C(=O)C(NC(=O)c3c(F)cccc3F)(C(F)(F)F)C3=C2CC(C)(C)CC3=O)cc1 (centres unmarked),9.34%
2,Cc1cccc(Oc2ccc(N)cc2)c1,-12%
3,Cc1ccc([N+](=O)[O-])cc1-c1ccc(/C=N/NC(=O)CN2CCOCC2)o1,-38.9%
4,CCOc1ccc(/C=C2\SC(=S)N(CCC(=O)O)C2=O)cc1,3.03%
5,CCOC(=O)N1CCN(C(=O)/C(=C/c2ccc(N(C)C)cc2)NC(=O)c2ccccc2)CC1,-45.6%
6,COC(=O)c1ccc(-n2cnc(Cl)n2)c(F)c1,-7.27%
7,COc1ccc(C(=O)NC2CC2)cc1OC1CCN(Cc2ccc(Cl)cc2)CC1,-78.8%
8,CC(C)CC(=O)N1CCN(Cc2cccc(Cl)c2)CC1,7.42%
9,CCOC(=O)CN1C(=N)N(c2nc(NC(C)C)nc(NC(C)C)n2)CC1=O,-73.8%
10,Cc1ccc(CN2CCN(/N=C/C=C/c3ccccc3[N+](=O)[O-])CC2)cc1,-21.1%
11,CCOC(=O)c1cnc(-n2nc(C)cc2C)nc1NCc1ccccc1,-34.7%
12,COc1ccc(-c2cc(C(=O)N3CC4(C)CC3CC(C)(C)C4)no2)cc1OC (centres unmarked),-20.1%
13,COCCCn1c(SCC(=O)Nc2nnc(C)s2)nnc1-c1ccoc1C,4.33%
14,C/C=C/c1ccc(OCCOc2cccc3cccnc23)c(OC)c1,20.3%
15,O=C(c1ccco1)N1CCN(c2ncnc3sc4c(c23)CCC4)CC1,-56.6%
16,CN(C)CCCN(C(=O)c1ccc(S(=O)(=O)N2CCc3ccccc3C2)cc1)c1nc2ccc(F)cc2s1.Cl,1.76%
17,CCCc1nnc(NC(=O)CCC(=O)N2CCN(C3c4ccccc4-c4ccccc43)CC2)s1,-3.76%
18,Cc1ccc(S(=O)(=O)NC(C)(C)CN2CCC(Cc3ccccc3)CC2)cc1.O=C(O)C(=O)O,-64.8%
19,CC(/C=C/c1ccccc1)=N\NC(=O)CNC(=O)c1ccccc1Cl,7.15%
20,COc1ccc(S(=O)(=O)N(CC(=O)N2CCN(C)CC2)c2ccc(C)cc2)cc1OC,-11%

row,Compound,"hERG current change (%, negative = inhibition) at 10uM"
1,COc1ccccc1C(=O)N(CCC1CCCN1C)c1nc2ccccc2s1 (centres unmarked),-50.9%
2,CN1CCN(C(=O)c2c(O)c3cccc4c3n(c2=O)CCC4)CC1.Cl,6.48%
3,COc1cc(CNC2CCCc3ccccc32)cc(OC)c1OC.O=C(O)C(=O)O (centres unmarked),-13.9%
4,c1cc(-c2sc(-c3ccncc3)c(-c3ccncc3)c2-c2ccncc2)ccn1,-66.6%
5,COc1ccc(C)cc1NC(=O)C1CCN(C(=O)C2CC(=O)N(c3ccc(C)cc3)C2)CC1 (centres unmarked),-23.1%
6,O=C(Nc1ccccc1N1CCN(C(=O)c2ccc(Cl)cc2)CC1)c1cc(Br)ccc1Cl,-67.7%
7,CS(=O)(=O)c1cccc(C(=O)Nc2cccc(-c3nc4ccccc4[nH]3)c2)c1,-56.7%
8,CCc1nnc(SCc2cn3c(C)cc(C)nc3n2)n1N,13.5%
9,COc1ccc(-c2noc(C(C)NS(=O)(=O)c3ccc(NC(C)=O)cc3)n2)cc1 (centres unmarked),17.5%
10,Cn1c(CN2CCN(C(=O)c3ccccc3Cl)CC2)nc2cc([N+](=O)[O-])ccc21,-70.7%
11,COc1ccc(C(=O)NCC(=O)OCc2ccc(Cl)cc2Cl)cc1OC,-6.66%
12,Cc1ccc(N(CC(=O)N2CCN(c3ccc(F)cc3)CC2)S(=O)(=O)c2c(C)noc2C)cc1,-39.5%
13,O=C(NCCC1=CCCCC1)c1ccc(Br)o1,-4.78%
14,COc1ccccc1-n1cnnc1SCc1csc(-c2ccccc2)n1,-20.9%
15,O=C(O)c1ccc(NS(=O)(=O)c2ccc(NC(=O)c3ccccc3Cl)cc2)cc1,19%
16,COc1cccc(CC(=O)Nc2ccccc2N2CCCC2)c1,-5.39%
17,COc1ccccc1CNC(=O)c1cccc(N(C)C)c1,-2.52%
18,Cc1csc(NC(=O)CSc2nncc(=O)n2N)n1,19%
19,CCOC(=O)C1(CCOC)CCN(Cc2ccc(C(=O)OC)cc2)CC1,-27.2%
